# Measured values: PubChem BioAssay AID1159580 (chemical genetic matrix, 2015)
# Screen size: about 5,500 compounds; about 2,000 (36%) were called active. Roughly 18% stayed inconclusive and do not appear here. The list shows a part of the results. Values without a mark were called inactive. No stated cut-off is given here; in the data, active means normalized growth mostly below about 0.91 (no sharp cut-off); inconclusive means no clear call, values can overlap the other calls; inactive means mostly above about 0.92.
# Assay: chemical genetic growth profiling, strain panel (AID 1159580);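 further: tested at 20 µM; growth read once vehicle control cultures reached saturation at 30 °C; 1 = growth at the plate median or of vehicle wells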
# Settings: S. cerevisiae deletion strains, growth OD
structure (smiles),measurement,setting,value
CN(C)CCOc1ccc(/C(=C(/CCCl)c2ccccc2)c2ccccc2)cc1,normalized growth,"locus YAL021C, strain ccr4, stronger effect = lower value",0.0628 (active)
same,normalized growth,"locus YAL026C, strain drs2, stronger effect = lower value",0.0599 (active)
same,normalized growth,"locus YAL030W, strain snc1, stronger effect = lower value",0.0605 (active)
same,normalized growth,"locus YBL061C, strain skt5, stronger effect = lower value",0.0647 (active)
same,normalized growth,"locus YBR009C, strain hhf1, stronger effect = lower value",0.0629 (active)
same,normalized growth,"locus YBR023C, strain chs3, stronger effect = lower value",0.0684 (active)
same,normalized growth,"locus YBR171W, strain sec66, stronger effect = lower value",0.1 (active)
same,normalized growth,"locus YBR231C, strain swc5, stronger effect = lower value",0.0672 (active)
same,normalized growth,"locus YBR279W, strain paf1, stronger effect = lower value",0.0678 (active)
same,normalized growth,"locus YCL011C, strain gbp2, stronger effect = lower value",0.0647 (active)
same,normalized growth,"locus YCL016C, strain dcc1, stronger effect = lower value",0.0711 (active)
same,normalized growth,"locus YCL061C, strain MRC1, stronger effect = lower value",0.107 (active)
same,normalized growth,"locus YCL069W, strain vba3, stronger effect = lower value",0.071 (active)
same,normalized growth,"locus YCR088W, strain abp1, stronger effect = lower value",0.0709 (active)
same,normalized growth,"locus YDL005C, strain med2, stronger effect = lower value",0.0725 (active)
same,normalized growth,"locus YDL040C, strain nat1, stronger effect = lower value",0.0985 (active)
same,normalized growth,"locus YDR001C, strain nth1, stronger effect = lower value",0.0873 (active)
same,normalized growth,"locus YDR069C, strain doa4, stronger effect = lower value",0.0653 (active)
same,normalized growth,"locus YDR137W, strain rgp1, stronger effect = lower value",0.0958 (active)
same,normalized growth,"locus YDR159W, strain sac3, stronger effect = lower value",0.0868 (active)
same,normalized growth,"locus YDR195W, strain ref2",0.126 (active)
same,normalized growth,"locus YDR297W, strain sur2, stronger effect = lower value",0.0624 (active)
same,normalized growth,"locus YDR334W, strain swr1, stronger effect = lower value",0.0691 (active)
same,normalized growth,"locus YDR335W, strain msn5, stronger effect = lower value",0.0647 (active)
same,normalized growth,"locus YDR392W, strain spt3, stronger effect = lower value",0.0935 (active)
same,normalized growth,"locus YEL003W, strain gim4, stronger effect = lower value",0.0736 (active)
same,normalized growth,"locus YEL037C, strain rad23, stronger effect = lower value",0.0691 (active)
same,normalized growth,"locus YEL061C, strain CIN8 (second series), stronger effect = lower value",0.0848 (active)
same,normalized growth,"locus YER015W, strain faa2, stronger effect = lower value",0.0621 (active)
same,normalized growth,"locus YER016W, strain bim1, stronger effect = lower value",0.0811 (active)
same,normalized growth,"locus YER111C, strain swi4, stronger effect = lower value",0.0861 (active)
same,normalized growth,"locus YER155C, strain BEM2 (second series), stronger effect = lower value",0.107 (active)
same,normalized growth,"locus YFR010W, strain ubp6, stronger effect = lower value",0.069 (active)
same,normalized growth,"locus YGL167C, strain pmr1, stronger effect = lower value",0.0724 (active)
same,normalized growth,"locus YGL173C, strain kem1, stronger effect = lower value",0.0697 (active)
same,normalized growth,"locus YGL227W, strain vid30, stronger effect = lower value",0.0851 (active)
same,normalized growth,"locus YGL240W, strain doc1, stronger effect = lower value",0.0984 (active)
same,normalized growth,"locus YGL253W, strain hxk2, stronger effect = lower value",0.0578 (active)
same,normalized growth,"locus YHR013C, strain ard1, stronger effect = lower value",0.111 (active)
same,normalized growth,"locus YHR027C, strain rpn1, stronger effect = lower value",0.063 (active)
same,normalized growth,"locus YHR030C, strain SLT2, stronger effect = lower value",0.711 (active)
same,normalized growth,"locus YHR079C, strain IRE1, stronger effect = lower value",0.837 (active)
same,normalized growth,"locus YHR142W, strain chs7, stronger effect = lower value",0.0764 (active)
same,normalized growth,"locus YJL092W, strain hpr5, stronger effect = lower value",0.0832 (active)
same,normalized growth,"locus YJL095W, strain BCK1 (second series), stronger effect = lower value",0.0582 (active)
same,normalized growth,"locus YJL095W, strain BCK1, stronger effect = lower value",0.648 (active)
same,normalized growth,"locus YJL115W, strain asf1, stronger effect = lower value",0.118 (active)
same,normalized growth,"locus YJL129C, strain trk1, stronger effect = lower value",0.0917 (active)
same,normalized growth,"locus YJL154C, strain vps35, stronger effect = lower value",0.0755 (active)
same,normalized growth,"locus YJL164C, strain tpk1, stronger effect = lower value",0.0629 (active)
same,normalized growth,"locus YJL166W, strain qcr8, stronger effect = lower value",0.0637 (active)
same,normalized growth,"locus YJL187C, strain SWE1, stronger effect = lower value",0.0638 (active)
same,normalized growth,"locus YJR066W, strain TOR1, stronger effect = lower value",0.819 (active)
same,normalized growth,"locus YKL160W, strain elf1, stronger effect = lower value",0.079 (active)
same,normalized growth,"locus YKR026C, strain gcn3, stronger effect = lower value",0.106 (active)
same,normalized growth,"locus YKR091W, strain srl3, stronger effect = lower value",0.0783 (active)
same,normalized growth,"locus YLL001W, strain dnm1, stronger effect = lower value",0.0676 (active)
same,normalized growth,"locus YLL026W, stronger effect = lower value",0.0624 (active)
same,normalized growth,"locus YLL041C, strain sdh2, stronger effect = lower value",0.0691 (active)
same,normalized growth,"locus YLR027C, strain aat2, stronger effect = lower value",0.0598 (active)
same,normalized growth,"locus YLR113W, strain HOG1, stronger effect = lower value",0.791 (active)
same,normalized growth,"locus YLR221C, strain rsa3, stronger effect = lower value",0.0691 (active)
same,normalized growth,"locus YLR258W, strain gsy2, stronger effect = lower value",0.0661 (active)
same,normalized growth,"locus YLR262C, strain YPT6 (second series), stronger effect = lower value",0.0861 (active)
same,normalized growth,"locus YLR320W, strain mms22, stronger effect = lower value",0.0789 (active)
same,normalized growth,"locus YLR342W, strain FKS1, stronger effect = lower value",0.0712 (active)
same,normalized growth,"locus YLR357W, strain rsc2, stronger effect = lower value",0.148 (active)
same,normalized growth,"locus YLR370C, strain arc18, stronger effect = lower value",0.0617 (active)
same,normalized growth,"locus YLR384C, strain iki3, stronger effect = lower value",0.078 (active)
same,normalized growth,"locus YML120C, strain ndi1, stronger effect = lower value",0.0751 (active)
same,normalized growth,"locus YMR058W, strain fet3, stronger effect = lower value",0.064 (active)
same,normalized growth,"locus YMR125W, strain sto1, stronger effect = lower value",0.0872 (active)
same,normalized growth,"locus YMR129W, stronger effect = lower value",0.0788 (active)
same,normalized growth,"locus YMR205C, strain PFK2, stronger effect = lower value",0.0858 (active)
same,normalized growth,"locus YMR231W, strain pep5, stronger effect = lower value",0.0638 (active)
same,normalized growth,"locus YNL071W, strain lat1, stronger effect = lower value",0.0628 (active)
same,normalized growth,"locus YNL183C, strain NPR1, stronger effect = lower value",0.85
same,normalized growth,"locus YNL209W, strain ssb2, stronger effect = lower value",0.0599 (active)
same,normalized growth,"locus YNL248C, strain rpa49, stronger effect = lower value",0.166 (active)
same,normalized growth,"locus YNL322C, strain KRE1 (second series), stronger effect = lower value",0.433 (active)
same,normalized growth,"locus YNR049C, strain mso1, stronger effect = lower value",0.0725 (active)
same,normalized growth,"locus YOR001W, strain rrp6, stronger effect = lower value",0.0831 (active)
same,normalized growth,"locus YOR070C, strain gyp1, stronger effect = lower value",0.0593 (active)
same,normalized growth,"locus YOR080W, strain dia2, stronger effect = lower value",0.0814 (active)
same,normalized growth,"locus YOR083W, strain WHI5, stronger effect = lower value",0.0673 (active)
same,normalized growth,"locus YOR106W, strain vam3, stronger effect = lower value",0.117 (active)
same,normalized growth,"locus YOR231W, strain MKK1, stronger effect = lower value",0.791 (active)
same,normalized growth,"locus YOR265W, strain rbl2, stronger effect = lower value",0.0684 (active)
same,normalized growth,"locus YOR270C, strain vph1, stronger effect = lower value",0.0918 (active)
same,normalized growth,"locus YOR290C, strain snf2, stronger effect = lower value",0.0929 (active)
same,normalized growth,"locus YPL051W, strain arl3, stronger effect = lower value",0.0673 (active)
same,normalized growth,"locus YPL078C, strain atp4, stronger effect = lower value",0.0865 (active)
same,normalized growth,"locus YPL106C, strain sse1, stronger effect = lower value",0.1 (active)
same,normalized growth,"locus YPL240C, strain hsp82, stronger effect = lower value",0.0664 (active)
same,normalized growth,"locus YPL256C, strain CLN2, stronger effect = lower value",0.835
